Assay [1] concerns the target Cytochrome P450 1A2 (Homo sapiens) (UniProt P05177). Briefly: p450-cyp1a2 (AID 410; calls by dose curve; further: potency means the concentration at half of the fitted maximal effect;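 on activity change, negative = inhibition: -100% = full effect of reference inhibitor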). A digest of the protocol:
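Human CYP1A2 (20nM) demethylated Luciferin-ME at its Km (100uM) in 100mM KPO4. After 10 min compound preincubation, NADPH regeneration ran the reaction 60 min at room temperature. Luciferin was read by luminescence, normalized to 57 uM furafylline.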

The target in assay [2] is Glucocorticoid receptor (Homo sapiens) (UniProt P04150). The assay can be described thus: GR-GFP Redistribution (AID 450;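 active means compounds whose dose series gives a full or clear partial fitted curve of increased nuclear translocation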; further: potency means the concentration at half of the fitted maximal effect). To be noted: U2OS GR-GFP nuclear translocation, laser cytometry, 2 h.
Sequence of Glucocorticoid receptor (Homo sapiens) (P04150 whole entry, looked up): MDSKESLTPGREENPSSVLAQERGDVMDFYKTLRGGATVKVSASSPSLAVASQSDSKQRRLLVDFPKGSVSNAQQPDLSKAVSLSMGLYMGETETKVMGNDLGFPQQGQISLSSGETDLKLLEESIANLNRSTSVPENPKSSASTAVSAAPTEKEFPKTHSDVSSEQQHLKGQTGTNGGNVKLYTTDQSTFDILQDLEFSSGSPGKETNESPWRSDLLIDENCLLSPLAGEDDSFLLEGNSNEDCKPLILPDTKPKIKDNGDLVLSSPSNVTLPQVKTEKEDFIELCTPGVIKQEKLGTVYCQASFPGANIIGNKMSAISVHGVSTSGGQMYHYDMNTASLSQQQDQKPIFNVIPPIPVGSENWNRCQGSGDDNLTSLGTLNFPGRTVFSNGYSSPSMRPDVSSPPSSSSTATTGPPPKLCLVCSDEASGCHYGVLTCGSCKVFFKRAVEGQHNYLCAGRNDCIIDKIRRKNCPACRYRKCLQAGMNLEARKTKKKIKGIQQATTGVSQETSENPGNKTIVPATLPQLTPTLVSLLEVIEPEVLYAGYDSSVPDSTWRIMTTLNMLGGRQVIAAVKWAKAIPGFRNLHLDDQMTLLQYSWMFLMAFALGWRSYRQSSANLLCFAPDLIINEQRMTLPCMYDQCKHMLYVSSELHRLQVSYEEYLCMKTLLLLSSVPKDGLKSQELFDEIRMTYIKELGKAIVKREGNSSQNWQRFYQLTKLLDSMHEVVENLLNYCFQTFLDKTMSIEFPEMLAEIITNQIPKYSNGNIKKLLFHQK
The target is the same in assay [3]. The assay can be described thus: GR-EFC Redistribution (AID 451; calls by dose curve; further: potency means the concentration at half of the fitted maximal effect). To be noted: CHO-K1 GR-EFC translocation, beta-gal luminescence, 2 h. A digest of the protocol:
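CHO-K1 cells stably expressing nuclear-localized β-gal enzyme acceptor and GR fused C-terminally to the enzyme donor fragment; ligand-driven nuclear translocation restores β-gal by complementation. Compounds titrated up to 46 uM final, 2 h at 37 °C; luminescence read.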

For assay [4], the target named is Mitogen-activated protein kinase 10 (Mus musculus) (UniProt Q61831). Briefly: JNK3 AlphaScreen Assay (AID 530; active means well fitted curve in either direction with a large enough effect, not every such curve was filed as active;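 further: kinase came from lysate of stimulated human HepG2 cells; signal reports phosphorylation of biotinylated GST-cJun 1-79 at Ser73 with 10 µM ATP; on the % scale 0 is the no-effect control and ±100 the full control effect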). An outline of the steps:
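JNK3 came from HepG2 lysates pre-activated with IL-1beta and TNF-alpha and phosphorylated biotinylated GST-cJun (1-79) at 10 uM ATP, pH 7.6, room temperature. Compounds were titrated. AlphaScreen signal used anti-phospho-cJun (Ser73) antibody.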

In assay [5] the target is 3',5'-cyclic-AMP phosphodiesterase 4B (Homo sapiens) (UniProt Q07343). Briefly: qHTS Assay for Inhibitors of PDE-IV (AID 607; active means well fitted activation curve with a large enough effect in the main read-out, with a control signal flat, not every such curve was filed as active; further: % of control where 0% means no effect). A digest of the protocol: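 ACTOne HEK293 cells carry a modified cAMP-gated CNG channel and express endogenous PDE4; plated 1000 cells/well, compounds up to 22.9 uM final. Membrane-potential dye fluorescence (ex 535/em 590) was read; parental cells received 10 uM forskolin + 100 uM RO 20-1724.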
Sequence of 3',5'-cyclic-AMP phosphodiesterase 4B (Homo sapiens) (Q07343 whole entry, looked up): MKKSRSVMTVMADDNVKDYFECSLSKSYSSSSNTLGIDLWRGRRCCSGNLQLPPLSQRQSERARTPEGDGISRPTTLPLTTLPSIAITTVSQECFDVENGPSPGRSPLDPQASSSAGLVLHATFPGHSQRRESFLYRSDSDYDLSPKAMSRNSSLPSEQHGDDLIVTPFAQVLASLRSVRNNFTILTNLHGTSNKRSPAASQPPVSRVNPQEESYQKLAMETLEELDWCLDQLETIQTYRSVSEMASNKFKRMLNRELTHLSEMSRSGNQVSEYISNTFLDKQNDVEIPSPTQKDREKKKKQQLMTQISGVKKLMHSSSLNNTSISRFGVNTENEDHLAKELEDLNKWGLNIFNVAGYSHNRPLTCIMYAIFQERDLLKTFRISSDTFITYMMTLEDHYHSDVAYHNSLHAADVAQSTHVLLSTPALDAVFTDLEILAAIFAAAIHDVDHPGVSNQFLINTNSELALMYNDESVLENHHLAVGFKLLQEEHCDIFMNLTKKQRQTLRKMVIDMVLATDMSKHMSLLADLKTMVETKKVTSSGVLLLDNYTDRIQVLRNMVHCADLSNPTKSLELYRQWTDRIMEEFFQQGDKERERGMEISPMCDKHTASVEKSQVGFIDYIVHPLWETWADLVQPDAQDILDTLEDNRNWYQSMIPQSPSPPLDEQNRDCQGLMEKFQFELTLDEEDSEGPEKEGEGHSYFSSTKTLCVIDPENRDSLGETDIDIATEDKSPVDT

Assay [6] in a line: qHTS Assay for Lipid Storage Modulators (AID 1519; calls by dose curve; further: potency means the concentration at half of the fitted maximal effect). As to conditions: Drosophila S3 cells, BODIPY lipid droplet/cell ratio, laser cytometry, cells loaded with oleic acid; for activity change, negative = inhibition: at 57.5 µM (top of the series). An outline of the steps: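 Cells seeded at 5,000 per well were treated with compounds over a concentration series and loaded with oleic acid (400 uM, as added). Lipid droplet fluorescence (488 nm excitation, 500-530 nm channel) was read by laser-scanning cytometry and normalized to 20 uM Triacsin C.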

Assay [7] addresses Ubiquitin carboxyl-terminal hydrolase 1 (Homo sapiens) (UniProt O94782). Briefly: Inhibitors of USP1/UAF1: Pilot qHTS (AID 504865).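 Further: rhodamine fluorescence freed from ubiquitin-rhodamine substrate followed over time; top concentration of the series differs between compounds; on the % scale 0 is the no-effect control and ±100 the full control effect; nearly all actives have a fitted effect of over 35% in size.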 A digest of the protocol: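 Kinetic fluorescence assay: 1nM USP1/UAF1, 15 min compound preincubation, then 150nM Ub-Rho; 480/540 nm.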
The target of assay [8] is DNA dC->dU-editing enzyme APOBEC-3G (Homo sapiens) (UniProt Q9HC16). Briefly: qHTS for inhibitors of Vif-A3G interactions: Validation (AID 588379). Further: 0% is about no effect. A digest of the protocol:
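HeLa cells stably expressing Vif and A3G-eYFP, 700 cells/well, incubated overnight at 37 deg C, then exposed to compound overnight at 37 deg C. Inhibition of Vif-mediated degradation read as increased yellow fluorescence (Ex 488/Em 500-530) by laser-scanning cytometry.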
Background: qHTS replaces the single test concentration by a dilution series.

The test system of assay [9] is Zika virus NS2B-NS3 protease. Briefly: Primary screen GU AMC qHTS for Zika virus inhibitors (AID 1347154).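 Further: 0% = no-inhibitor control and -100% = no-enzyme control; nearly all actives have a fitted effect of over 70% in size.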 A digest of the protocol:
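Unlinked Zika NS2B hydrophilic domain/NS3 protease domain noncovalent complex (25 nM final) in 10 mM Tris-HCl pH 8.0, 0.01% Tween 20, with AMC peptide substrate. Fluorescence (ex 340, em 450 nm) change over 15 min, room temperature; percent inhibition fitted to 4-parameter Hill equation.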

The nature of assay [10]: Primary qHTS for small molecule stabilizers of the endoplasmic reticulum resident proteome: Secreted ER Calcium Modulated Protein (SERCaMP) assay (AID 1508630). Further: on the % scale 0 is the no-effect control and ±100 the full control effect. A digest of the protocol: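 GLuc-SERCaMP-expressing SH-SY5Y cells, pretreated 16 h with compound, are challenged with thapsigargin to empty ER calcium stores; after 4 h, coelenterazine is added directly to the medium and luminescence is imaged.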

The nature of assay [11]: AP1 Signaling Pathway (AID 357; active means well fitted curve in either direction with a large enough effect, not every such curve was filed as active;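 further: ME-180 reporter cells stimulated with EGF at its EC50 level; on the % scale 0 is the no-effect control and ±100 the full control effect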). To be noted: ME-180 AP-1-bla reporter, EGF-induced, beta-lactamase ratio, 5 h; at 38 µM (top of the series). A digest of the protocol:
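Read-out was the 460nm/530nm emission ratio (excitation 405nm) after CCF4 loading for 2.5 hours at room temperature. Cells carried an AP-1-driven beta-lactamase reporter, were stimulated with EC50 EGF plus compound for 5 hours, and AC50 values came from titrations.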

Assay [12] in a line: NFAT Signaling Pathway (AID 444; active means well fitted curve in either direction with a large enough effect, not every such curve was filed as active;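 further: carbachol stimulus at about its EC50 of 1 µM final; on the % scale 0 is the no-effect control and ±100 the full control effect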). To be noted: Jurkat NFAT-bla M1, carbachol, beta-lactamase ratio, 5 h; at 38 µM (top of the series). A digest of the protocol: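 Jurkat cells carrying an NFAT-driven β-lactamase reporter and co-transfected muscarinic M1 receptor were treated with compound plus carbachol (1 uM final, an EC50 level) for 5 h at 37 °C. CCF4 loading followed for 1 h at RT; 460/530 nm ratio gave %activity.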

Assay [13] is described as follows: Stat Signaling Pathway (AID 446; active means well fitted curve in either direction with a large enough effect, not every such curve was filed as active). To be noted: ME-180 (cervical carcinoma) SIE beta-lactamase reporter, IL-6 stimulated, 5 h; at 38 µM (top of the series). An outline of the steps:
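ME-180 SIE-bla cells; overnight plating; cpd + IL-6 40 pM, 5 h, 37 C; LiveBLAzer 2.5 h RT; 460/530 nm emission ratio. Normalized to 300 pM IL-6 and 125 nM JAK inhibitor controls.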

Assay [14] deals with Guanine nucleotide-binding protein G(i) subunit alpha-1 (Homo sapiens) (UniProt P63096). The assay can be described thus: qHTS Assay for Inhibitors of RGS12 GoLoco Motif Activity (Green Fluorophore) (AID 879).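 Further: 0% = labeled peptide with Gαi1 and full inhibition = labeled peptide alone without protein; negative values mean loss of peptide binding seen as reduced polarization.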 An outline of the steps:
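Fluorescence polarization assay: 50 nM Gαi1 with 10 nM FITC-labeled RGS12 GoLoco peptide in 10 mM Tris pH 7.5, 150 mM NaCl, 0.1 mM GDP, 0.05% NP40, 10 min at room temperature with compound.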

Assay [15] deals with Cytochrome P450 2C19 (Homo sapiens) (UniProt P33261). The assay can be described thus: qHTS Assay for Inhibitors and Substrates of Cytochrome P450 2C19 (AID 899). Further: on the % scale 0 is the no-effect control and ±100 the full control effect; nearly all actives have a fitted effect of over 60% in size. An outline of the steps: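 NADPH-dependent conversion of Luciferin-H EGE (10uM, at KM) by 5nM enzyme in 50mM KPO4, 60 min at 37C following 10 min compound preincubation. Stopped with luciferin detection buffer; luminescence read after 20 min.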

Assay [16] is described as follows: qHTS Assay for Identification of Small Molecule Agonists for Thrombopoietin (TPO) Signaling Pathway (AID 917). Further: on the % scale 0 is the no-effect control and ±100 the full control effect. An outline of the steps:
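We measured Glycoprotein IIb promoter–luciferase output in IL-3-starved Ba/F3 murine cells expressing the human TPO receptor after 24 hrs at 37 C with compounds and 26 pM TPO.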

Assay [17] addresses Pyruvate kinase (Leishmania mexicana) (UniProt Q27686). Briefly: qHTS Validation Assay for Inhibitors of Leishmania Mexicana Pyruvate Kinase (AID 945).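 Further: 0% = DMSO only neutral control wells.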 A digest of the protocol: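 The enzyme is a highly purified E451W mutant of LmPYK used at 0.2 nM. It converts 0.5 mM PEP and 0.1 mM ADP over 1 h at room temperature; product ATP is quantified by luciferase luminescence relative to DMSO controls.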

The target of assay [18] is Pyruvate kinase PKM (Homo sapiens) (UniProt P14618). Briefly: qHTS Assay for Activators of Human Muscle Pyruvate Kinase (AID 954; active means well fitted curve in the direction sought with a large enough effect, not every such curve was filed as active;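 further: 0% = uninhibited enzyme and -100% = no enzyme or full thiadiazolimine inhibition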). A digest of the protocol:
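Luminescence from a luciferase ATP-detection/stop reagent reported PKM2 activity. Reactions contained 0.1 nM purified human enzyme, 0.5 mM PEP, 0.1 mM ADP and 7 mM MgCl2 at pH 7.2, run 1 h at RT.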

Assay [19] has as its target alpha-glucosidase (Oryza sativa, rice) (UniProt Q653V4). Briefly: Counterscreen for Glucocerebrosidase Inhibitors: qHTS Assay for Rice alpha-Glucosidase at pH 5.0 (AID 997).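 Further: 0% = full activity with enzyme and -100% = basal without enzyme.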 A digest of the protocol: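 Rice alpha-glucosidase (4 nM final) with 400 uM 4-methylumbelliferyl-alpha-D-glucopyranoside in citrate buffer pH 5.0, 20 min at room temperature, stopped at pH 10; fluorescence 365/440 nm, compounds 0.7 nM–77 uM, AC50 from Hill fits.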
(In general: The purpose of a counterscreen is to sort out artefacts and off-target activity.)

Assay [20] addresses Cytochrome P450 3A4 (Homo sapiens) (UniProt P08684). The assay can be described thus: qHTS Assay for Activators of Cytochrome P450 3A4 (AID 885). Further: nearly all actives have a fitted effect of over 65% in size. An outline of the steps:
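20nM CYP3A4 + 25uM Luciferin-PPXE (=KM), 200mM KPO4; cpd 10 min RT; NADPH regen, 60 min RT; stop w/ detection buffer, 20 min; luminescence. Normalized to 57 uM ketoconazole.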

Setting [21] is: measured here: cell count channel max response.
[22] abbreviates: measured here: lipid channel max response.

“And” between values parts separate entries of the source, which are not always exact repeats. Equal values may be shown once. Records with an inconclusive call do not appear. The source made the active and inactive calls. Unless noted, the call rests on the fitted dose curve; in most records, active means well fitted curve in the direction sought with a large enough effect; inconclusive means small, poorly fitted or top-dose-only effect, or another doubt; inactive means no such curve, though single readings can be large; an effect the other way counts as inactive or inconclusive.

Sequence of Ubiquitin carboxyl-terminal hydrolase 1 (Homo sapiens) (O94782 whole entry, looked up): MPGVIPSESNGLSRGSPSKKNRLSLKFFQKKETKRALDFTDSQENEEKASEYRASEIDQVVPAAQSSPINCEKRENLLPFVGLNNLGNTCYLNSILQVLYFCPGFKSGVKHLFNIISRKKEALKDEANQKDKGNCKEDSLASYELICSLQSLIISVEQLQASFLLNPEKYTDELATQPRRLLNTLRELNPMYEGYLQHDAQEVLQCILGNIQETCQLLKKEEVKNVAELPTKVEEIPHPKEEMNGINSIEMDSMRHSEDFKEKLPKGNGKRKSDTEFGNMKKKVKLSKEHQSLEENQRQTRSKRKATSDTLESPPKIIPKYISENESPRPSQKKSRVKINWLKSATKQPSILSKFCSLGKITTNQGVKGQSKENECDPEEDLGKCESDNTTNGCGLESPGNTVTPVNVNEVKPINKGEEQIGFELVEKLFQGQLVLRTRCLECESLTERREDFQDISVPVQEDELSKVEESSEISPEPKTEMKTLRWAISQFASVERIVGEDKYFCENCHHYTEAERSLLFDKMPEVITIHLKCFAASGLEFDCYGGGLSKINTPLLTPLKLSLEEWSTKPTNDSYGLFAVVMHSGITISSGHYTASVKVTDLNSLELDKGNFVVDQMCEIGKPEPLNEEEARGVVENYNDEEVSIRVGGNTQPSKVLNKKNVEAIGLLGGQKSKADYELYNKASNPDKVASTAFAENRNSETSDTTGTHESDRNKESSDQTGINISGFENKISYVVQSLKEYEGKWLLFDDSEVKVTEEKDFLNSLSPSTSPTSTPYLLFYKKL
Sequence of Pyruvate kinase (Leishmania mexicana) (Q27686 2-499 E452W): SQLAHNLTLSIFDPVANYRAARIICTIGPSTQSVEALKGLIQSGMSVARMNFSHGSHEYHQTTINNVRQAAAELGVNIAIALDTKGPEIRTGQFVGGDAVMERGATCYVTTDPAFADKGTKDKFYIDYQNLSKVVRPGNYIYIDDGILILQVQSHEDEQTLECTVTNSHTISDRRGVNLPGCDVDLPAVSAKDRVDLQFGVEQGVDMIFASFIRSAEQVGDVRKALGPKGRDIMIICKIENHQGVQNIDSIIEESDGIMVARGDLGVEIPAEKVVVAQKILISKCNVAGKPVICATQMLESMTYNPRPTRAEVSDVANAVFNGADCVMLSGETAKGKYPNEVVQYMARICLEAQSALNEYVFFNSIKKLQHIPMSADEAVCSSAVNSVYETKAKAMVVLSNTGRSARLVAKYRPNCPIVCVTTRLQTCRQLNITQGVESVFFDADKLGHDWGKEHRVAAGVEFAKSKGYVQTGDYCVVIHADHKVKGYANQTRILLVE
Sequence of Cytochrome P450 1A2 (Homo sapiens) (P05177 whole entry, looked up): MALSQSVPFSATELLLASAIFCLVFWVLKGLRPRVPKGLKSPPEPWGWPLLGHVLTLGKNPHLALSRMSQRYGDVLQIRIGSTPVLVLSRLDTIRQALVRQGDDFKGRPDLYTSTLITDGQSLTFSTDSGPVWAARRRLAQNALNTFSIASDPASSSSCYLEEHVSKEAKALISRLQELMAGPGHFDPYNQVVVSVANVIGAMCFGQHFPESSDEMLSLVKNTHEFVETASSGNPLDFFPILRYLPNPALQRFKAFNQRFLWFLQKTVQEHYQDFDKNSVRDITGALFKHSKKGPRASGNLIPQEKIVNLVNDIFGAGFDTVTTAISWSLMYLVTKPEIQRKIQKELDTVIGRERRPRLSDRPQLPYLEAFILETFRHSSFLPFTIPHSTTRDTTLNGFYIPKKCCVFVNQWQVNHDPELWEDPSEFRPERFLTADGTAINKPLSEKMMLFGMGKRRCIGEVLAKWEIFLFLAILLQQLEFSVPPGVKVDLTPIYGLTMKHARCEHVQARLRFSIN
Sequence of Guanine nucleotide-binding protein G(i) subunit alpha-1 (Homo sapiens) (P63096 whole entry, looked up): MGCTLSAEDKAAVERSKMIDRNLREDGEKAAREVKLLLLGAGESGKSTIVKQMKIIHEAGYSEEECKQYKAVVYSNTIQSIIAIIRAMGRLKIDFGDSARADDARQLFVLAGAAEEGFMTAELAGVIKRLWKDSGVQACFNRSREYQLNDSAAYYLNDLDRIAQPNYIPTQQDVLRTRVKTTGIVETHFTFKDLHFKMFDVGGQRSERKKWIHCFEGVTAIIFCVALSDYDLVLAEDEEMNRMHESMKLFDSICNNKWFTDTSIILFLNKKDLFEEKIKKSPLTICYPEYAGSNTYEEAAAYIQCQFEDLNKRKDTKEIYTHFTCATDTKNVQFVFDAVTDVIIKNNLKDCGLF
Sequence of DNA dC->dU-editing enzyme APOBEC-3G (Homo sapiens) (Q9HC16 whole entry, looked up): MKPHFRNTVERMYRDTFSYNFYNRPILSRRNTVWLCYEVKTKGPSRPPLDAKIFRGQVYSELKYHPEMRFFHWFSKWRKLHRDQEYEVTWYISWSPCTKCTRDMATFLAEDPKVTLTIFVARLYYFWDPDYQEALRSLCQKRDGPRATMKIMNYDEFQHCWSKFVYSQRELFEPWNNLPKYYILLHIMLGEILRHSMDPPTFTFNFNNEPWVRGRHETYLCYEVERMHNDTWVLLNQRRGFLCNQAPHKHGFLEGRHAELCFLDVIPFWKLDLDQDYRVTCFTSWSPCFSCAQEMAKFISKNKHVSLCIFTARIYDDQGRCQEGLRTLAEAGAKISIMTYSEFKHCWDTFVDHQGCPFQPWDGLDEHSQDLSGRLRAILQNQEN
Sequence of Pyruvate kinase PKM (Homo sapiens) (P14618 whole entry, looked up): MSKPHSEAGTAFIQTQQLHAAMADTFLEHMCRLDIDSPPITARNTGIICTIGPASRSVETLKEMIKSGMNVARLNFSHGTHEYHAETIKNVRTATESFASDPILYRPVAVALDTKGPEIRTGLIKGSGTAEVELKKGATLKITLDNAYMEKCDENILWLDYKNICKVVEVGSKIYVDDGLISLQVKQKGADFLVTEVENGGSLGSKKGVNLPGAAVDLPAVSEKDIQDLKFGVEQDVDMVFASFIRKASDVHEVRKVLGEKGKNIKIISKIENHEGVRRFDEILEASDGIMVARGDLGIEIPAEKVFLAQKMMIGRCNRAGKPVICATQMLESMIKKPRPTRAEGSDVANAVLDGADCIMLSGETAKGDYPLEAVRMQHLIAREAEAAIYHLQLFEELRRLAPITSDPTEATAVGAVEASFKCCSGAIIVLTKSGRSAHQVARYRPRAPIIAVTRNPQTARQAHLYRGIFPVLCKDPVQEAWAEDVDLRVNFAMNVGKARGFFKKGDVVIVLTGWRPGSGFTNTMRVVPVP

On to `N[C@H](CCC(=O)NCC(=O)O)C(=O)O`, for which the Potency entry in assay [1], in assay [4], in assay [5], in assay [7], in assay [8] and in [9] was “inactive” throughout. For the same compound, in [10], the Potency entry is “inactive”. Moreover, the Potency in [2] and in assay [3] was > 46 µM (inactive) throughout. Moreover, the activity change, negative = inhibition in assay [6] is -2.27% (inactive). For the same compound, the max response in [6] (setting [21]) amounted to 4.97%; in assay [6] (setting [22]), 3.09%.
As to `O=C(O)[C@H]1CN(CCCP(=O)(O)O)CCN1`, the activity change, negative = inhibition is 1.7% (inactive) in [11]; 8.84% (inactive) in [12]; 5.99% (inactive) and -0.486% (inactive) in assay [6]. Moreover, the Potency result in assay [1], in [4], in assay [5], in assay [15], in [16] and in assay [17] was “inactive” each time. Also, the Potency entry in assay [7], in [8], in [9] and in [10] was “inactive” in each case. The activity, negative = inhibition in assay [13] was 7.55% (inactive). The Potency in [2] and in assay [3] was > 46 µM (inactive) each time. For the same compound, the result in assay [14], in assay [18] and in assay [19] was inactive. For the same compound, the max response in assay [6] (setting [21]) is -5.69% and -2.47%; in [6] (setting [22]), 0.367% and -3.68%.
Regarding `C[C@@](N)(C(=O)O)c1ccc(S(=O)(=O)O)cc1`, the Potency entry in assay [1], in assay [4], in assay [5], in assay [7], in assay [8] and in assay [9] was “inactive” throughout. In addition, in assay [10], the Potency result is “inactive”. In addition, the Potency in [2] and in [3] was > 46 µM (inactive) each time. Also, the activity change, negative = inhibition in [6] is -0.133% (inactive). Further, the figures for the max response in assay [6] (setting [21]) and in assay [6] (setting [22]) were 9.59% and 13.8%, respectively.
Consider `N[C@H](CCC(=O)N[C@H](CSN=O)C(=O)NCC(=O)O)C(=O)O`, for which the activity change, negative = inhibition was -9.57% (inactive) in assay [11], 0.964% (inactive) in assay [12] and 1.5% (inactive) in assay [6]. Also, the Potency entry in assay [1], in assay [4], in assay [5], in [17], in [8] and in [9] was “inactive” in each case. In [10], the Potency result is “inactive”. Besides, the activity, negative = inhibition in assay [13] is 14.7% (inactive). In addition, the Potency in [2] and in assay [3] was > 46 µM (inactive) throughout. Also, in [14], the outcome was inactive. The results for the max response in assay [6] (setting [21]) and in assay [6] (setting [22]) were 13.2% and 16.6%, respectively.
On to `O=C(O)CCC/C=C\C[C@@H]1CO[C@H](C(F)(F)F)O[C@@H]1c1ccccc1O`, for which the Potency in [2] and in assay [3] was > 46 µM (inactive) throughout. The Potency result in [4], in [20], in [7], in assay [8], in assay [9] and in assay [10] was “inactive” throughout. Besides, the activity change, negative = inhibition in assay [6] was 0.11% (inactive). The max response in [6] (setting [21]) was -8.58%; in assay [6] (setting [22]) it was -8.44%.
`N[C@@](C(=O)O)(c1ccc(P(=O)(O)O)cc1)C1CC1`: the Potency in assay [2] and in [3] was > 46 µM (inactive) throughout. The Potency entry in assay [4], in [8], in assay [9] and in assay [10] was “inactive” in each case. Further, in assay [6], the activity change, negative = inhibition is -7.82% (inactive). The values for the max response in [6] (setting [21]) and in assay [6] (setting [22]) were 3.93% and -1.11%, respectively.
`CC(C)(C)c1ccc(S(=O)(=O)/C=C\C#N)cc1`: the Potency in [1] was 3.98 µM (active) and 1.58 µM (active); in assay [2] it was > 46 µM (inactive); in assay [3], > 46 µM (inactive); in assay [6], 31.6 µM (active). For the same compound, the Potency entry in assay [5], in assay [17], in assay [8], in [9] and in assay [10] was “inactive” each time. Also, the outcome in [14], in assay [18] and in [19] was inactive. The figures for the max response in assay [6] (setting [21]) and in assay [6] (setting [22]) were 5.78% and -82.4%, respectively.

The values are drawn from PubChem BioAssay (NCATS).
